About 83,000 compounds went through this panel and 20% of them were active in at least one assay; those are over-represented in the sample as a whole.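 Values shown are percent growth following 48 h exposure of cells in 96-well plates to a single concentration of compound; below 10 was considered active.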 A number with no mark means an inactive call. Calls of active or inactive are those of the source.
Test system: HL-60(TB) leukemia
Assay: NCI-60 one-dose screen, 48 h (100 = growth as untreated, 0 = no growth, -100 = all killed)
Conditions: 10 µM unless noted

SMILES	growth
CCCc1cc2c(cc1Br)OCO2	103%
COc1ccc(C(=O)N=Nc2c(O)n(C)c3ccccc23)cc1	99.4%
COc1c(CCC[P+](c2ccccc2)(c2ccccc2)c2ccccc2)cc2c(c1OC)OCO2	10.2%
CN(C)c1ccc(/C=C/c2ccnc3c(O)cccc23)cc1	-26% (active)
COc1cc(C2CC(c3ccc(C)cc3)=NN2C(C)=O)ccc1Oc1ccnc2cc(Cl)ccc12 (stereo not given)	100%
CN(C)CCC=C1c2ccccc2C(C)(C)c2ccccc21	85.5%
COC(=O)c1c2c(c(C)[n+]([O-])c1C)C(=O)C=C(NCc1ccc(Cl)cc1)C2=O	-30.5% (active)
CCCOC(=O)c1c(C)n(C)c2scc[n+]12	92.6%
O=C1C=C(Cl)C(=O)c2ccccc21	57.3%
C=C1C(=O)O[C@H]2[C@H]1CC/C(COC(=O)NCC(C)c1ccc(CC(C)C)cc1)=C\CC[C@@]1(C)O[C@@H]21 (stereo not given in full)	-29.8% (active)
COc1ccc(N2C(=O)/C(=C/C(Cl)=C/c3ccc([N+](=O)[O-])cc3)SC2=S)cc1	-14% (active)
COc1cccc(CCC(=O)c2cc3c(N)c(C(=O)Nc4cccc(Cl)c4C)sc3nc2C)c1	0.884% (active)
COc1cc2c(c(OC)c1OC)C(=O)CC(c1cccc(C(=O)Nc3cccc(Br)c3)c1)O2 (stereo not given)	91.8%
COc1cc2nccc(Oc3ccc(NC(=O)C4(C(=O)Nc5ccc(F)cc5)CC4)cc3)c2cc1OC	8.85% (active)
C#CCOc1cccc(Nc2ncnc3cc(NC(=O)C=C)ccc23)c1	-16.4% (active)

Source: PubChem BioAssay (NCI)
